About 83,000 compounds went through this panel and 20% of them were active in at least one assay; those are over-represented in the sample as a whole.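 48-hour exposure, single concentration, 96-well plates; percent growth endpoint where 0 means no net growth. Active: below 10.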 The source made the active and inactive calls.
What was measured:
Experiment in all cases: NCI-60 one-dose screen, 48 h (100 = growth as untreated, 0 = no growth, -100 = all killed)
Details in all cases: 10 µM unless noted
NCI-H23 lung = test system: NCI-H23 lung
NCI-H226 lung = test system: NCI-H226 lung
NCI-H322M lung = test system: NCI-H322M lung
HOP-62 NSCLC = test system: HOP-62 NSCLC
NCI-H460 lung = test system: NCI-H460 lung
HOP-92 NSCLC = test system: HOP-92 NSCLC
NCI-H522 lung = test system: NCI-H522 lung
A549/ATCC NSCLC = test system: A549/ATCC NSCLC
786-0 renal = test system: 786-0 renal
COLO 205 colon = test system: COLO 205 colon
DU-145 prostate = test system: DU-145 prostate
K-562 leukemia = test system: K-562 leukemia
MALME-3M melanoma = test system: MALME-3M melanoma
MDA-MB-231 breast = test system: MDA-MB-231 breast
RXF 393 renal = test system: RXF 393 renal
SF-268 CNS = test system: SF-268 CNS
SF-295 CNS = test system: SF-295 CNS
SF-539 CNS = test system: SF-539 CNS
UACC-257 melanoma = test system: UACC-257 melanoma
M14 melanoma = test system: M14 melanoma

Measured: growth

Cc1c(Cl)cccc1NC(=O)c1sc2nc3c(cc2c1N)CCCCC3
active: COLO 205 colon 9.8% | K-562 leukemia 8.36% | M14 melanoma 2.84%
inactive: NCI-H23 lung 48% | NCI-H226 lung 71.6% | NCI-H322M lung 49.8% | HOP-62 NSCLC 43.2% | NCI-H460 lung 16.4% | HOP-92 NSCLC 37.8% | NCI-H522 lung 10% | A549/ATCC NSCLC 34.5% | 786-0 renal 32.1% | DU-145 prostate 15.6% | MALME-3M melanoma 68.9% | MDA-MB-231 breast 48.4% | RXF 393 renal 22.8% | SF-268 CNS 54.2% | SF-295 CNS 32% | SF-539 CNS 13.9% | UACC-257 melanoma 67%

C=CCn1c(CN2CCN(c3cc4c(cc3F)c(=O)c(C(=O)O)cn4C3CC3)CC2)n[nH]c1=S
inactive: NCI-H23 lung 104% | NCI-H226 lung 110% | NCI-H322M lung 88.6% | HOP-62 NSCLC 99.8% | NCI-H460 lung 108% | HOP-92 NSCLC 104% | NCI-H522 lung 87.9% | A549/ATCC NSCLC 101% | 786-0 renal 95.6% | COLO 205 colon 102% | DU-145 prostate 103% | K-562 leukemia 89.6% | MALME-3M melanoma 85.4% | MDA-MB-231 breast 116% | RXF 393 renal 115% | SF-268 CNS 97.5% | SF-295 CNS 101% | SF-539 CNS 98.8% | UACC-257 melanoma 105% | M14 melanoma 107%

O=C(O)C(C(=O)O)c1cccc2ccccc12
inactive: NCI-H23 lung 99.9% | NCI-H226 lung 102% | NCI-H322M lung 101% | HOP-62 NSCLC 92.7% | NCI-H460 lung 104% | HOP-92 NSCLC 94.5% | NCI-H522 lung 88.9% | A549/ATCC NSCLC 94.4% | 786-0 renal 95.4% | COLO 205 colon 110% | DU-145 prostate 105% | K-562 leukemia 93.8% | MALME-3M melanoma 107% | MDA-MB-231 breast 108% | RXF 393 renal 107% | SF-268 CNS 98% | SF-295 CNS 101% | SF-539 CNS 94.5% | UACC-257 melanoma 88.1% | M14 melanoma 101%

C=C1C(=O)O[C@H]2[C@H]1CC/C(COC(=O)CCC(=O)OC/C1=C/CC[C@@]3(C)O[C@H]3[C@H]3OC(=O)C(=C)[C@@H]3CC1)=C\CC[C@@]1(C)O[C@@H]21
inactive: NCI-H23 lung 58.5% | NCI-H226 lung 84.3% | NCI-H322M lung 96.1% | HOP-62 NSCLC 85.7% | NCI-H460 lung 93.9% | A549/ATCC NSCLC 88.7% | 786-0 renal 40.7% | DU-145 prostate 18.7% | SF-268 CNS 78.8% | SF-295 CNS 98.4% | SF-539 CNS 16.6% | UACC-257 melanoma 21.4%
active: HOP-92 NSCLC -1.85% | NCI-H522 lung -69.2% | COLO 205 colon -55% | K-562 leukemia 3.55% | MALME-3M melanoma -5.56% | MDA-MB-231 breast -0.376% | RXF 393 renal -71.4% | M14 melanoma 1.21%

CC(C)CSc1nc(Nc2ccccc2)c(C#N)c(-c2ccc(F)cc2)n1
active: NCI-H226 lung 6.87% | HOP-62 NSCLC 7.29% | NCI-H460 lung 3.5% | HOP-92 NSCLC -47.6% | 786-0 renal -45.6% | MALME-3M melanoma -5.57% | MDA-MB-231 breast -3.62% | RXF 393 renal 2.42%
inactive: NCI-H23 lung 38.7% | NCI-H322M lung 27.9% | NCI-H522 lung 59.1% | A549/ATCC NSCLC 21.4% | COLO 205 colon 20.3% | DU-145 prostate 75.9% | K-562 leukemia 50.7% | SF-268 CNS 37.7% | SF-295 CNS 16.2% | SF-539 CNS 22.4% | UACC-257 melanoma 66.2% | M14 melanoma 31.6%

c1ccc(Sc2ncccn2)nc1
inactive: NCI-H23 lung 93% | NCI-H226 lung 92.2% | NCI-H322M lung 111% | HOP-62 NSCLC 100% | NCI-H460 lung 103% | HOP-92 NSCLC 89% | NCI-H522 lung 91.6% | A549/ATCC NSCLC 103% | 786-0 renal 103% | COLO 205 colon 116% | DU-145 prostate 109% | K-562 leukemia 90% | MALME-3M melanoma 111% | MDA-MB-231 breast 109% | RXF 393 renal 110% | SF-268 CNS 104% | SF-295 CNS 109% | SF-539 CNS 96% | UACC-257 melanoma 99.2% | M14 melanoma 99.2%

COc1ccccc1-c1ccc2nc(NC(=O)Nc3cc(C(F)(F)F)cc(C(F)(F)F)c3)sc2c1
active: NCI-H23 lung 6.38% | HOP-62 NSCLC -1.58% | NCI-H460 lung -4.9% | HOP-92 NSCLC -8.46% | NCI-H522 lung -2.89% | 786-0 renal 8.85% | COLO 205 colon -84.8% | K-562 leukemia 5.97% | MALME-3M melanoma -13% | MDA-MB-231 breast -64.2% | RXF 393 renal -6.71% | SF-295 CNS -0.289% | SF-539 CNS 5.2% | UACC-257 melanoma -5.57%
inactive: NCI-H226 lung 16.9% | NCI-H322M lung 15.3% | A549/ATCC NSCLC 12.7% | DU-145 prostate 19.5% | SF-268 CNS 16.8% | M14 melanoma 16%

Nc1c(C(=O)Nc2ccccc2Cl)sc2nc3c(cc12)CN(Cc1ccccc1)CC3
inactive: NCI-H23 lung 103% | NCI-H226 lung 91.5% | NCI-H322M lung 92.4% | HOP-62 NSCLC 104% | NCI-H460 lung 93.4% | HOP-92 NSCLC 109% | NCI-H522 lung 88.2% | A549/ATCC NSCLC 112% | 786-0 renal 99% | COLO 205 colon 95.5% | DU-145 prostate 94% | K-562 leukemia 99% | MALME-3M melanoma 75.5% | MDA-MB-231 breast 105% | RXF 393 renal 110% | SF-268 CNS 81.5% | SF-295 CNS 100% | SF-539 CNS 102% | UACC-257 melanoma 128% | M14 melanoma 107%

C=C1C(=O)O[C@H]2[C@H]1CC/C(COC(=O)c1cn(C)c3ccccc13)=C\CC[C@@]1(C)O[C@@H]21
inactive: NCI-H23 lung 22.5% | NCI-H322M lung 85.2% | HOP-62 NSCLC 32.4% | NCI-H460 lung 39.7% | A549/ATCC NSCLC 51.4% | SF-295 CNS 63.8%
active: NCI-H226 lung -36.5% | HOP-92 NSCLC -57.9% | NCI-H522 lung -85.1% | 786-0 renal -63% | COLO 205 colon -80.4% | DU-145 prostate -72.4% | K-562 leukemia 0.396% | MALME-3M melanoma -60.3% | MDA-MB-231 breast -49% | RXF 393 renal -87.8% | SF-268 CNS -8.89% | SF-539 CNS -58% | UACC-257 melanoma -56% | M14 melanoma -36.8%

COc1ccc(-c2nnc(N3CCN(C(=O)CN4CCN(c5ccccc5)CC4)CC3)nc2-c2ccc(OC)cc2)cc1
active: K-562 leukemia 4.73% | RXF 393 renal -9.53% | SF-295 CNS -23%
inactive: NCI-H23 lung 48.3% | NCI-H226 lung 46.7% | NCI-H322M lung 77.3% | HOP-62 NSCLC 58.9% | NCI-H460 lung 14% | HOP-92 NSCLC 23.2% | NCI-H522 lung 14.2% | A549/ATCC NSCLC 28% | 786-0 renal 33.7% | COLO 205 colon 17.5% | DU-145 prostate 57.8% | MALME-3M melanoma 34.2% | MDA-MB-231 breast 65.1% | SF-268 CNS 52.8% | SF-539 CNS 46.6% | UACC-257 melanoma 31.2% | M14 melanoma 49%

CC(C)(C)c1nc2c(s1)c1nc(N)ncc1c1ccc(NS(=O)(=O)c3c(F)cccc3F)c(F)c12
active: COLO 205 colon 4.03% | MALME-3M melanoma -31.6% | UACC-257 melanoma -13.1% | M14 melanoma 7.08%
inactive: NCI-H23 lung 78.5% | NCI-H226 lung 65.4% | NCI-H322M lung 60.4% | HOP-62 NSCLC 84.1% | NCI-H460 lung 52.5% | HOP-92 NSCLC 44.1% | NCI-H522 lung 50.3% | A549/ATCC NSCLC 55.8% | 786-0 renal 66.1% | DU-145 prostate 49.9% | K-562 leukemia 66.3% | MDA-MB-231 breast 29.2% | RXF 393 renal 13.6% | SF-268 CNS 79.1% | SF-295 CNS 60.7% | SF-539 CNS 79.7%

COc1ccc2c(c1)Oc1nc(N)c(C#N)c(N)c1C2Sc1ccc(SC)cc1 (stereo not given)
inactive: NCI-H23 lung 44.1% | NCI-H226 lung 75.6% | NCI-H322M lung 77.4% | HOP-62 NSCLC 100% | NCI-H460 lung 58% | HOP-92 NSCLC 18.4% | A549/ATCC NSCLC 85.7% | DU-145 prostate 46.2% | MDA-MB-231 breast 10.5% | SF-268 CNS 61.4% | SF-295 CNS 80.8% | SF-539 CNS 14.7% | UACC-257 melanoma 67.3% | M14 melanoma 27.6%
active: NCI-H522 lung -81.5% | 786-0 renal 8.66% | COLO 205 colon -3.1% | K-562 leukemia 2.45% | MALME-3M melanoma -22.5% | RXF 393 renal -54.8%

COc1ccc(-c2[nH]c3ccccc3c2C=C(C#N)C#N)cc1
inactive: NCI-H226 lung 25.8% | NCI-H322M lung 52.1% | HOP-62 NSCLC 32.2% | 786-0 renal 14.9% | MALME-3M melanoma 87.4% | MDA-MB-231 breast 17.6% | SF-268 CNS 25.1% | UACC-257 melanoma 54.2%
active: NCI-H23 lung 2.52% | NCI-H460 lung 6.67% | HOP-92 NSCLC -17.2% | NCI-H522 lung -48.5% | A549/ATCC NSCLC 5.94% | COLO 205 colon -8.28% | DU-145 prostate -10.1% | K-562 leukemia -5.54% | RXF 393 renal 3.79% | SF-295 CNS -50.4% | SF-539 CNS -26.8% | M14 melanoma 1.05%

CCO/C=N/S(=O)(=O)c1cc2c(cc1Cl)NC=NS2(=O)=O
inactive: NCI-H23 lung 103% | NCI-H226 lung 98.7% | NCI-H322M lung 111% | HOP-62 NSCLC 93.9% | NCI-H460 lung 106% | HOP-92 NSCLC 92.2% | NCI-H522 lung 99.4% | A549/ATCC NSCLC 89% | 786-0 renal 100% | COLO 205 colon 108% | DU-145 prostate 108% | K-562 leukemia 99.9% | MALME-3M melanoma 107% | MDA-MB-231 breast 106% | RXF 393 renal 103% | SF-268 CNS 103% | SF-295 CNS 104% | SF-539 CNS 98.1% | UACC-257 melanoma 90.2% | M14 melanoma 101%

— PubChem BioAssay (NCI)
